The list is not random: actives were taken first. Their share in the collection is about 0.89%.
Eya2 inh: Eya2 (human) phosphatase inhibition; 330,000 compounds, 0.006% hits; Potency, µM (top dose mostly 76.9 µM), without a hit: top-dose activity, negative = inhibition, actives largely listed as inhibitors; AID 488837; recombinant Eya2, OMFP fluorescence dephosphorylation (OMFP is methylfluorescein phosphate); O00167; further: potency means the concentration at half of the fitted maximal effect; on the % scale 0 is the no-effect control and ±100 the full control effect
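Eya2 protein (added as 0.2 uM solution) was preincubated with compound for 10 min at ambient temperature in 50 mM HEPES pH 7.5, 50 mM NaCl, 5 uM MgCl2, 0.05% BSA, 1 mM DTT. OMFP (added at 50 uM) then reacted 10 min; fluorescence read at 485/525 nm.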
CtBP-E1A inh: inhibitors of CtBP/E1A interaction; activity change, % (concentration not given with the values); AlphaScreen GST-E1A/His-CtBP binding, 1536-well; active compounds read low; 340,000 compounds, 0.49% hits; in the data active means activity change below about -65%; inconclusive means mostly about -30% to -63%; further: on the % scale 0 is the no-effect control and ±100 the full control effect
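In 5 uL wells, 23 nL compound meets equimolar GST-E1A and His-CtBP (5X stock 125 nM each) for 2 h, 37 °C. Beads (5X, 50 ug/mL) then 1 h, 37 °C, dark.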
Six1-Eya2 inh: inhibitors of human Six1/Eya2 interaction; 360,000 compounds, 0.56% hits; AID 651725; activity change, % (test concentration not listed); AlphaScreen GST-Six1/His-Eya2 binding, biochemical; active compounds read low; in the data active means activity change below about -65%; inconclusive means mostly about -30% to -63%; further: on the % scale 0 is the no-effect control and ±100 the full control effect
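AlphaScreen with GST-Six1 and His-Eya2 (5X mix: 250 nM and 500 nM), glutathione donor and nickel acceptor beads; buffer 50 mM Tris pH 8.0, 300 mM NaCl, 1 mM TCEP; 1 h at 37 C in the dark.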
MBNL1 CUG block: blocks human MBNL1 binding to CUG repeat RNA | Potency, µM (top dose mostly 57.5 µM), inactives show at the top dose activity change, negative = inhibition, usual class: inhibitors | AID 2675 | 280,000 compounds, 0.036% hits | TR-FRET MBNL1-His/biotin-(CUG)12 binding, 665/545 ratio | Q9NR56; active means well fitted inhibition curve with a large enough effect in the signal ratio, with a control signal flat, not every such curve was filed as active; inconclusive means small, poorly fitted or top-dose-only effect, or effect the other way, or a change in a side signal; inactive means no such curve, though single readings can be large or run the other way; the % refers to the signal ratio; further: potency means the concentration at half of the fitted maximal effect; on the % scale 0 is the no-effect control and ±100 the full control effect
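His-tagged MBNL1 binding to biotinylated (CUG)12 RNA was measured by TR-FRET using terbium anti-His antibody (0.055 ng/ul final) and streptavidin-XL665 (5 nM final). Compounds were titrated 92 nM to 58 uM; 60 min at room temperature.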
L3MBTL1 block: inhibitors of human L3MBTL1. 230,000 compounds, 0.66% hits. Potency, µM (top dose mostly 57.1 µM), for the others: at the top dose activity, negative = inhibition, usual class: inhibitors. Q9Y468. AlphaScreen L3MBTL1–H3K9me1 peptide binding; further: potency means the concentration at half of the fitted maximal effect; on the % scale 0 is the no-effect control and ±100 the full control effect; nearly all actives have a fitted effect of over 60% in size
Target sequence (Q9Y468 whole entry, looked up): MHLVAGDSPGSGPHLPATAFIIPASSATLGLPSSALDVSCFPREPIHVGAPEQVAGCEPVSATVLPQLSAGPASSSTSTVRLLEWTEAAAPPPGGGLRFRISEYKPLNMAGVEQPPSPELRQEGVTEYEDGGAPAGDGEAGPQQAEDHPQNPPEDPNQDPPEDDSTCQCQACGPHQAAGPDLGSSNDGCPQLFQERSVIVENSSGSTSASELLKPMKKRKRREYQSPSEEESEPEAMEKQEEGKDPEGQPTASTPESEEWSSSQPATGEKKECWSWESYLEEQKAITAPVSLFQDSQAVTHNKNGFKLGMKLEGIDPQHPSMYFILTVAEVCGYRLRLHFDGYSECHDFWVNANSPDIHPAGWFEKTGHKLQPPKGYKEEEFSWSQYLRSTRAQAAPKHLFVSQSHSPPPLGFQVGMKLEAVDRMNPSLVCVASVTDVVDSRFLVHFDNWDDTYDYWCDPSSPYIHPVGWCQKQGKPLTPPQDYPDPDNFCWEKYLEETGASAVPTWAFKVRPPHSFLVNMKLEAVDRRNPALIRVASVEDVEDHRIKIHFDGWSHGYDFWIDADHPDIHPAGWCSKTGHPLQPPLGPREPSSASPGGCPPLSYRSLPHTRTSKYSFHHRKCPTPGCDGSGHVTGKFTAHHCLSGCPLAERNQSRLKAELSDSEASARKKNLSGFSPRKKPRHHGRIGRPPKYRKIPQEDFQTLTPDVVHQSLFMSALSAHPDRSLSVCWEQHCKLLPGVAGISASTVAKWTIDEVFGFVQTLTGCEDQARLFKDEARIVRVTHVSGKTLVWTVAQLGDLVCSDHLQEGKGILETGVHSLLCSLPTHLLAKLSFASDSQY
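Read-out is AlphaScreen signal from streptavidin donor and nickel chelate acceptor beads (10 ug/mL final each) bridging L3MBTL1 (50 nM) and biotinylated K9-monomethylated H3(1-15) peptide (75 nM), after 30 min compound exposure at room temperature.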
CBFb-RUNX1 inh: CBF-beta/RUNX1 interaction disruption; AID 1477; Q01196+Q13951; 230,000 tested, under 10 active; Potency, µM (doses to about 59.8 µM), for inactives: at the highest dose activity, negative = inhibition, usual class: inhibitors; AlphaScreen CBFb-His/RUNX1-biotin binding, biochemical; further: % of control where 0% means no effect
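Bead-based AlphaScreen assay; binding partners His-tagged CBF-beta and biotinylated RUNX1 at 30 nM each. Compound exposure 15 min after a 20-min protein preincubation; bead step 90 min; all steps at room temperature.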
Numbers without * were called inactive; ? = inconclusive; / = no result given; [ ] = remark or other dose. Unless noted, the call rests on the fitted dose curve; in most records, active means well fitted curve in the direction sought with a large enough effect; inconclusive means small, poorly fitted or top-dose-only effect, or another doubt; inactive means no such curve, though single readings can be large; an effect the other way counts as inactive or inconclusive.

SMILES	Eya2 inh	CtBP-E1A inh	Six1-Eya2 inh	MBNL1 CUG block	L3MBTL1 block	CBFb-RUNX1 inh
COc1ccc(C)cc1NC(=O)CSc1ccc(-c2ccccn2)nn1	4%	-85*	-83*	0%	/	/
CN(C)C(=O)c1ccc2c(c1[N+](=O)[O-])C(=O)c1ccccc1C2=O	6%	-17	-21	?	-11%	-3%
CS(=O)(=O)Nc1ccc(-c2ccc(/C=C3\SC(N)=NC3=O)o2)cc1	6%	-68*	?	?	-6%	/
O=C(O)c1ccc(COc2ccc3ccccc3c2)o1	14%	/	7	/	2%	-5%
COC(=O)c1ccc(CNC(=O)Cn2cnc3c(OCc4ccccc4)ncnc32)cc1	3%	7	2	/	6%	/
Oc1cccc(C=NCc2ccccc2)c1O	-19%	-3	-14	?	/	-23%
Cc1cc(C(=O)N/N=C/c2c(CO)cnc(C)c2O)c2ccccc2n1	-1%	-99*	-92*	?	/	/
CC(=O)C(=Nc1ccccc1Cl)NNc1ccc(Cl)cc1	-7%	?	-73*	30%	?	0%
O=C(Nc1ccc(F)cc1)c1nc[nH]c1C(=O)Nc1ccccc1[N+](=O)[O-]	1%	4	-1	-20%	-15%	12%
O=[N+]([O-])c1cc(Cl)ccc1Nc1ccccc1	-6%	/	-78*	?	28µM*	/
Cc1ccc(S(=O)(=O)/N=C2\C=C(Nc3cccc(C(=O)O)c3)C(=O)c3ccccc32)cc1	-9%	?	?	?	/	/
CC1COc2ccccc2N1S(=O)(=O)c1ccc(Cl)cc1 (stereo not drawn)	-7%	-66*	2	-13%	8%	24%
C[C@H](NC(=O)c1ccco1)C(=O)Nc1nnc(SCc2ccccc2)s1	7%	8	2	/	-5%	/
CCOC(=O)[C@]12CCCC=C1N(Cc1ccco1)C(=O)[C@H](CC(=O)N1CCSCC1)C2	/	5	4	/	/	/
Cc1ccc(C(=O)N/C(=C/c2ccco2)C(=O)NCCCn2ccnc2)cc1	16%	-12	?	14%	?	0%
O=C1C2C(C(=O)N1/N=C/c1cc([N+](=O)[O-])c(O)cc1O)C1C=CC2C12CC2 (stereo not drawn)	21%	-23	-9	?	32µM*	?
COc1cc(/C=N/NC(=O)c2sc(N)c(C#N)c2C)cc(Br)c1O	-18%	-77*	-67*	?	0%	-1%
Cc1[nH]c(N=Nc2ccccc2)nc1N=Nc1ccccc1	4%	-66*	?	?	?	/
Cc1cc(C)n2c(Nc3ccc4c(c3)OCCO4)c(-c3ccco3)nc2n1	-18%	/	/	5%	/	-4%
CC(C)CC1Nc2ccc(C(=O)NCCCN3CCCCC3C)cc2NC1=O (stereo not drawn)	0%	1	1	12%	/	/
COc1cc(NCCCCCCN)c2ncccc2c1OC	/	-71*	?	/	/	/
O=C(N/N=C/c1cccc([N+](=O)[O-])c1)C1COc2ccccc2O1 (stereo not drawn)	5%	/	18	?	/	-4%
NC(=S)NN=Cc1nccc2c(C(F)(F)F)cccc12	/	-72*	-75*	/	/	/
O=C(NCC(=O)N(c1ccccc1)C(C(=O)NC1CCCCC1)c1cccnc1)c1ccco1 (stereo not drawn)	-8%	-7	6	4%	/	/
Cc1nc2ccc(C(=O)N/N=C/c3cc([N+](=O)[O-])ccc3O)cc2[nH]1	2%	-92*	-92*	18%	-22%	5%
SMILES	Eya2 inh	CtBP-E1A inh	Six1-Eya2 inh	MBNL1 CUG block	L3MBTL1 block	CBFb-RUNX1 inh
O=C(NCCN1C(=O)S/C(=C/c2cccnc2)C1=O)c1ccc(S(=O)(=O)N2CCCC2)cc1	/	-6	3	/	/	/
CN(C(=O)c1ccc(NC(=O)Cc2ccc(NC(=O)C3CCN(S(=O)(=O)c4cccc([N+](=O)[O-])c4)CC3)cc2)cc1)C1CCCC1	/	-7	-5	/	/	/
COc1ccc(-c2c(-c3cc(OC)cc(OC)c3)n(C)c3ccc(-c4ccc(S(N)(=O)=O)cc4)cc23)cc1	0%	-16	-26	/	-12%	/
O=C(NCC(=O)N1CCN(Cc2ccccc2)CC1)c1ccc(Br)o1	7%	3	0	-3%	/	/
Cc1ccc(C(=O)O)cc1-c1ccc(C=C2C(=O)c3ccccc3C2=O)o1	3%	/	-18	0%	25µM*	10%
Nc1ccc(N=Nc2ccccc2)c2ccccc12	?	-25	-16	13%	32µM*	/
COC(=O)c1c(C(=O)OC)c(-c2cccc(F)c2)n2c1CS(=O)(=O)C2	-17%	/	0	0%	/	/
O=C(N/N=C/c1ccc(O)cc1O)c1ccncc1	-4%	-91*	-93*	19%	/	/
O=C(N=Nc1c(O)[nH]c2ccc([N+](=O)[O-])cc12)c1ccccc1Cl	-27%	/	-10	1%	-4%	-1%
Cc1cc(NC(=O)CSc2nnc(C)o2)no1	-14%	-86*	?	1%	/	/
S=c1[nH]nc(-c2ccccn2)n1/N=C/c1cccs1	6%	-1	?	5%	28µM*	?
O=C(NN=Cc1ccccc1O)C(O)c1ccccc1 (stereo not drawn)	/	-68*	?	/	/	/
C/C(=N\Nc1c(Cl)c(Cl)nc(C(=O)O)c1Cl)c1ccc(O)cc1	-1%	?	-67*	-3%	/	/
Cc1coc2c(C)c3oc(=O)c(CCC(=O)N[C@@H](C)C(=O)N[C@@H](Cc4ccccc4)C(=O)O)c(C)c3cc12	2%	-80*	-69*	-10%	/	/
Oc1cccc(NC(=S)N=Nc2c(O)[nH]c3ccccc23)c1	8%	-68*	?	?	?	6%
C/C(=N\Nc1nnc(C)c(=O)[nH]1)C(=O)O	-10%	-87*	-89*	-15%	12%	?
O=C(O)CN=C(Nc1cc(Cl)cc(Cl)c1)NC(c1ccccc1)c1ccccc1	/	2	-1	/	/	/
CCOC(=O)C(=N/O)/C(C)=N/NC(C)=O	-10%	1	12	1%	/	0%
CCCCC(=O)NC(c1ccccc1)c1ccc2cccnc2c1O (stereo not drawn)	-6%	?	-66*	33%	-28%	/
COc1cccc(/C=N/NC(=O)C(C)n2nc(C)c([N+](=O)[O-])c2C)c1O (stereo not drawn)	-6%	-66*	-89*	/	-12%	?
Cc1c(NC(=S)N/N=C/c2ccc([N+](=O)[O-])cc2O)c(=O)n(-c2ccccc2)n1C	2%	-93*	-84*	?	/	/

Screening results (PubChem BioAssay)
